The text below walks through data of PubChem BioAssay (EPA / NIEHS).

The source made the active and inactive calls. Rule for the calls: active = hit-call score of the fitted dose curve at least 0.9, where 1 is the maximum; inactive = score below 0.9.

Read-out in test [1]: Monokine induced gamma interferon (MIG), CXCL9 (gene 4283)
The test is described as follows: BSK_3C_MIG: BioMAP Diversity Plus: 3C Assay for Monokine induced gamma interferon (MIG) Biomarker Activity (AID 2283021). The following applies: primary human endothelial cells (HUVEC); actives raise or lower the signal. The method in brief:
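Endothelial primary cells (human umbilical vein) are dosed with test chemical in the 3C system. MIG levels are measured by ELISA at 24 h and fitted in both directions relative to DMSO.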

Test [2] is described as follows: BSK_3C_SRB: Viability Assessment in the BioMAP Diversity Plus: 3C Assay (AID 2283023).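 Note: fitted both ways against DMSO so a hit may be signal rise or drop.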 Conditions: primary human endothelial cells (HUVEC). The method in brief:
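Overt cytotoxicity is gauged in parallel confluent HUVEC cultures by SRB total-protein staining at the time of biomarker measurement, 24 h after dosing. Gain or loss of signal is fitted versus DMSO.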

Read-out in test [3]: Matrix Metallopeptidase 1 (MMP1), MMP1 (gene 4312)
Nature of the test: BSK_BE3C_MMP1: BioMAP Diversity Plus: BE3C Assay for Matrix Metallopeptidase 1 (MMP1) Biomarker Activity (AID 2283024). Conditions: primary human bronchial epithelial cells; actives raise or lower the signal. The method in brief:
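MMP1 signal, measured by ELISA after a 24 h chemical exposure of human primary bronchial epithelial cells, is analysed with bidirectional fitting using DMSO as negative control.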

The nature of test [4]: BSK_3C_Vis: BioMAP Diversity Plus: 3C Assay for Morphology Visualization (AID 2283025).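 Note: fitted both ways so gain or loss versus DMSO counts.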 The following applies: primary human endothelial cells (HUVEC). The essentials: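 Morphology read by light microscopy serves as a background control for the multiplexed 3C assay in human umbilical vein endothelial cells, taken 24 h after dosing, with DMSO as the negative control and bidirectional curve fitting.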

Read-out in test [5]: Pselectin, SELP (gene 6403)
Nature of the test: BSK_4H_Pselectin: BioMAP Diversity Plus: 4H Assay for Pselectin Biomarker Activity (AID 2283026). Conditions: primary human endothelial cells (HUVEC); actives raise or lower the signal. The essentials:
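Endothelial primary cells (human umbilical vein) are dosed, incubated 24 h, and assayed for surface P-selectin by ELISA; responses in either direction are fitted relative to the DMSO negative control.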

The nature of test [6]: BSK_4H_SRB: Viability Assessment in the BioMAP Diversity Plus: 4H Assay (AID 2283027).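 For AC50: curves fitted both ways versus DMSO so AC50 may be loss or gain.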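 Note: cells exposed to compound for 24 h before staining.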 Conditions: primary human endothelial cells (HUVEC). The essentials: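 HUVEC, 24 h post-dose; 10% TCA fix, 0.1% SRB stain, A560 nm. Total protein = overt cytotoxicity, parallel to biomarker read. Bidirectional fit vs DMSO baseline.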
Test [7] can be described thus: BSK_BE3C_SRB: Viability Assessment in the BioMAP Diversity Plus: BE3C Assay (AID 2283028). Conditions: primary human bronchial epithelial cells. The method in brief: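 SRB total-protein staining (0.1%, after TCA fixation) of chemically dosed human bronchial epithelial primary cells at 24 h; DMSO serves as the negative control for bidirectional curve fitting.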
Read-out in test [8]: Thrombomodulin, THBD (gene 7056)
The test is described as follows: BSK_3C_Thrombomodulin: BioMAP Diversity Plus: 3C Assay for Thrombomodulin Biomarker Activity (AID 2283029). Conditions: primary human endothelial cells (HUVEC); actives raise or lower the signal. The essentials:
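Endothelial cells from umbilical vein are dosed with test chemical and incubated 24 h. Thrombomodulin is then quantified by ELISA, with DMSO serving as negative control and activity baseline.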

Read-out in test [9]: Urokinase-type plasminogen activator receptor (uPAR), PLAUR (gene 5329)
Nature of the test: BSK_4H_uPAR: BioMAP Diversity Plus: 4H Assay for Urokinase-type plasminogen activator receptor (uPAR) Biomarker Activity (AID 2283030). Conditions: primary human endothelial cells (HUVEC); actives raise or lower the signal. The method in brief:
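Endpoint derived via bidirectional curve fitting against DMSO baseline; readout was ELISA detection of uPAR on umbilical vein endothelial cells at 24 h post-treatment, with SRB-stained parallel cultures assessing cytotoxicity.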

Read-out in test [10]: Vascular endothelial growth factor receptor 2 (Homo sapiens) (UniProt P35968)
The test is described as follows: BSK_4H_VEGFRII: BioMAP Diversity Plus: 4H Assay for Vascular endothelial growth factor receptor 2 (VEGFR2) Biomarker Activity (AID 2283031). Conditions: primary human endothelial cells (HUVEC); actives raise or lower the signal. The essentials:
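In this multiplexed HUVEC system, biomarker ELISA was performed after 24 h chemical exposure. Parallel SRB staining (TCA fixation, 560 nm) tracked cytotoxicity; DMSO served as baseline.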

Read-out in test [11]: Human Leukocyte Antigen - DR isotype (HLADR), HLA-DRA (gene 3122)
The test is described as follows: BSK_BE3C_HLADR: BioMAP Diversity Plus: BE3C Assay for Human Leukocyte Antigen - DR isotype (HLADR) Biomarker Activity (AID 2283032). The following applies: primary human bronchial epithelial cells; actives raise or lower the signal. The essentials:
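Chemicals are dosed onto BE3C bronchial epithelial cultures of human origin and left 24 h. HLA-DR is then measured by ELISA, and the endpoint is fitted in both directions using DMSO as the activity baseline.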

Read-out in test [12]: Vascular cell adhesion molecule 1 (VCAM1), VCAM1 (gene 7412)
Nature of the test: BSK_4H_VCAM1: BioMAP Diversity Plus: 4H Assay for Vascular cell adhesion molecule 1 (VCAM1) Biomarker Activity (AID 2283033).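 Note: cell-surface VCAM-1 protein measured by ELISA.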 Conditions: primary human endothelial cells (HUVEC); actives raise or lower the signal. The method in brief:
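Chemicals are added to primary human umbilical vein endothelial cells. After 24 h, VCAM-1 levels are measured by ELISA. Values come from bidirectional fitting referenced to DMSO.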

Read-out in test [13]: Interferon-gamma inducible Protein 10 (IP10), CXCL10 (gene 3627)
The test is described as follows: BSK_BE3C_IP10: BioMAP Diversity Plus: BE3C Assay for Interferon-gamma inducible Protein 10 (IP10) Biomarker Activity (AID 2283034). The following applies: primary human bronchial epithelial cells; actives raise or lower the signal. The method in brief: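 IP-10 quantified by ELISA serves as the endpoint. Cells: primary human bronchial epithelium, read 24 h after compound addition. Activity is derived by bidirectional fitting with DMSO as negative control.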

Read-out in test [14]: Monokine induced gamma interferon (MIG), CXCL9 (gene 4283)
Nature of the test: BSK_BE3C_MIG: BioMAP Diversity Plus: BE3C Assay for Monokine induced gamma interferon (MIG) Biomarker Activity (AID 2283035).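 Note: MIG protein measured by ELISA in BE3C cultures after 24 h of dosing.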 The following applies: primary human bronchial epithelial cells; actives raise or lower the signal. The method in brief: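 Dose cells (human primary bronchial epithelial), incubate 24 h, quantify MIG by ELISA, then fit concentration–response in both directions relative to DMSO control.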

Read-out in test [15]: Transforming growth factor beta 1 (TGFb1), TGFB1 (gene 7040)
The test is described as follows: BSK_BE3C_TGFb1: BioMAP Diversity Plus: BE3C Assay for Transforming growth factor beta 1 (TGFb1) Biomarker Activity (AID 2283036;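 note: TGF-b1 protein level measured by ELISA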). Conditions: primary human bronchial epithelial cells; actives raise or lower the signal. The essentials:
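Bronchial epithelial primary cells are treated with test chemical, then TGF-b1 is quantified by ELISA after 24 hours. Values derive from bidirectional fitting against DMSO, with cytotoxicity checked by SRB staining in parallel cultures.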

Read-out in test [16]: Plasminogen activator inhibitor-1 (PAI1), SERPINE1 (gene 5054)
Nature of the test: BSK_BE3C_PAI1: BioMAP Diversity Plus: BE3C Assay for Plasminogen activator inhibitor-1 (PAI1) Biomarker Activity (AID 2283037). The following applies: primary human bronchial epithelial cells; actives raise or lower the signal. The method in brief:
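Values derive from bidirectional fitting against DMSO baseline of PAI-1 levels, measured by ELISA in human bronchial epithelial cells 24 h after compound addition.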

Read-out in test [17]: urokinase plasminogen activator (uPA), PLAU (gene 5328)
Nature of the test: BSK_BE3C_uPA: BioMAP Diversity Plus: BE3C Assay for urokinase plasminogen activator (uPA) Biomarker Activity (AID 2283038).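 Note: uPA protein level quantified by ELISA in cell cultures; uPA read one day after compound addition.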 The following applies: primary human bronchial epithelial cells; actives raise or lower the signal. The method in brief: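 Using confluent primary human lung bronchial epithelial cultures, we dosed chemicals, waited 24 h, then ran a uPA ELISA, fitting bidirectionally against DMSO.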

Read-out in test [18]: Urokinase-type plasminogen activator receptor (uPAR), PLAUR (gene 5329)
Nature of the test: BSK_BE3C_uPAR: BioMAP Diversity Plus: BE3C Assay for Urokinase-type plasminogen activator receptor (uPAR) Biomarker Activity (AID 2283039).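 Note: uPAR protein level measured by ELISA on the cells; cells exposed to compound for one day before measurement.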 The following applies: primary human bronchial epithelial cells; actives raise or lower the signal. The method in brief:
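Steps: dose human primary bronchial epithelial cells, incubate 24 h, measure uPAR by ELISA, then fit gain- or loss-of-signal response bidirectionally relative to DMSO.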

Read-out in test [19]: Interleukin-6 (IL6), IL6 (gene 3569)
Nature of the test: BSK_CASM3C_IL6: BioMAP Diversity Plus: CASM3C Assay for Interleukin-6 (IL6) Biomarker Activity for (AID 2283040). Conditions: primary human coronary artery smooth muscle cells; actives raise or lower the signal.

A word on the AC50: it is the concentration at which the activity in the assay is half-maximal.

Regarding `CN/C(=N\[N+](=O)[O-])NCc1cnc(Cl)s1`, the outcome in [1], in test [2], in test [3], in test [4], in test [5] and in [6] was inactive. Besides, the result in test [7], in [8], in test [9], in test [10], in [11] and in test [12] was inactive. The result in test [13], in test [14], in test [15], in [16], in test [17] and in test [18] was inactive. Moreover, the result in test [19] was inactive.
In the case of `COC(=O)NS(=O)(=O)c1ccc(N)cc1`, the result in [1], in test [2], in [3], in [4], in test [5] and in [6] was inactive. Moreover, the outcome in test [7], in test [8], in [9], in test [10], in test [11] and in [12] was inactive. For the same molecule, the result in test [13], in test [14], in test [15], in [16], in [17] and in [18] was inactive. Further, the outcome in test [19] was inactive.
As for `Cn1c(-c2ccccc2)cc(-c2ccccc2)[n+]1C`, the outcome in [1], in test [2], in test [3], in [5], in [7] and in test [8] was inactive. Further, the outcome in test [9], in test [10], in [12], in test [14], in test [15] and in test [16] was inactive. Besides, the outcome in test [17], in [18] and in test [19] was inactive. Besides, the AC50 in [4] was 9.8 µM (active); in test [6], 1.65 µM (active); in test [11] it was 3.97 µM (active); in test [13], 16.5 µM (active).
As for `O=C(O)c1c(Cl)ccc2cc(Cl)cnc12`, the outcome in test [1], in test [2], in test [3], in [4], in [5] and in test [6] was inactive. The result in test [7], in test [8], in [9], in test [10], in test [11] and in [12] was inactive. The result in test [13], in test [14], in test [15], in [16], in test [17] and in test [18] was inactive. Also, the outcome in test [19] was inactive.
With `COc1cc(Cl)c(OC)cc1Cl`, the outcome in test [1], in test [2], in [3], in [4], in [5] and in [7] was inactive. The outcome in [8], in test [9], in test [10], in test [11], in [12] and in test [13] was inactive. Besides, the result in test [14], in test [15], in test [16], in test [17], in test [18] and in test [19] was inactive. In addition, the half-maximal activity concentration (AC50) in test [6] was 3.09 µM (active).
Regarding `COCC(=O)N(c1c(C)cccc1C)C(C)C(=O)OC` (centres undefined), the result in [1], in test [2], in [3], in [4], in [5] and in test [6] was inactive. The outcome in test [7], in test [8], in test [9], in test [10], in test [11] and in test [12] was inactive. Further, the result in test [13], in test [14], in test [15], in test [16], in [17] and in test [18] was inactive. Besides, the result in [19] was inactive.
